The source of these data is PubChem BioAssay (NCI).

Test systems include HCT-15 colon; HT29 colon; SNB-75 CNS; SNB-19 CNS; U251 CNS; PC-3 prostate; SK-MEL-5 melanoma; UACC-62 melanoma; LOX IMVI melanoma; SK-MEL-28 melanoma; SK-MEL-2 melanoma; EKVX NSCLC; SN12C renal; TK-10 renal; ACHN renal; CAKI-1 renal; A498 renal; CCRF-CEM leukemia; MOLT-4 leukemia; UO-31 renal.
Experiment in all cases: NCI-60 one-dose screen, 48 h (100 = growth as untreated, 0 = no growth, -100 = all killed)
Common to all, as to settings: 10 µM unless noted

Compounds without any hit were thinned out: in the full panel of roughly 83,000, 20% have a hit.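 Plates (96-well) were seeded with cells, treated with compound at one concentration, and incubated for 48 hours before percent growth was determined.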 A number with no mark means an inactive call. Activity calls are given as the source filed them. How the source made its calls: active means growth percent below 10; inactive means the rest.

With `O=C(/C(=C\c1ccc([N+](=O)[O-])cc1)S(=O)Cc1ccc(Cl)cc1)c1ccc(Cl)cc1` (stereo unspecified), the growth with HCT-15 colon is 34.8%; in the experiment with HT29 colon it was 16.5%; with SNB-75 CNS, 93%; in the experiment on SNB-19 CNS it was 71.6%; in the experiment on U251 CNS, 53.6%; in the experiment with PC-3 prostate, 66.9%. In addition, the growth with SK-MEL-5 melanoma was 90.7%; in the experiment on UACC-62 melanoma, 69.2%; in the experiment on LOX IMVI melanoma, 40.5%; with SK-MEL-28 melanoma it was 86.8%; in the experiment on SK-MEL-2 melanoma, 94.6%; in the experiment with EKVX NSCLC, 98.5%. Also, the growth in the experiment on SN12C renal was 49.6%; in the experiment with TK-10 renal, 91.9%; with ACHN renal, 64.6%; with CAKI-1 renal it was 83.8%; in the experiment on A498 renal it was 77.4%; in the experiment on CCRF-CEM leukemia, 22%. In addition, in the experiment with MOLT-4 leukemia, the growth was 25.1%.
In the case of `COc1ccc(C(C)=O)c(OC)c1`, the growth was 106% in the experiment with HCT-15 colon; 92% in the experiment on HT29 colon; 91.7% with SNB-75 CNS; 100% in the experiment on SNB-19 CNS; 101% with U251 CNS; 91.1% in the experiment on PC-3 prostate. Moreover, the growth is 107% with SK-MEL-5 melanoma; 96.1% in the experiment on UACC-62 melanoma; 103% in the experiment on LOX IMVI melanoma; 109% in the experiment on SK-MEL-28 melanoma; 94.6% in the experiment with SK-MEL-2 melanoma; 114% with EKVX NSCLC. The growth in the experiment on SN12C renal is 106%; in the experiment with UO-31 renal, 97.4%; in the experiment with ACHN renal it was 110%; in the experiment on CAKI-1 renal it was 99.7%; in the experiment with CCRF-CEM leukemia it was 103%; with MOLT-4 leukemia, 102%.
With `Clc1ccc(-c2ccc(CNCC3CCNCC3)o2)c(-c2ccccc2)c1`, the growth in the experiment on HCT-15 colon was -76.3% (active); in the experiment with HT29 colon, -78.6% (active); in the experiment with SNB-75 CNS, -90.8% (active); in the experiment on SNB-19 CNS, -68.1% (active); with U251 CNS, -88.8% (active); in the experiment with PC-3 prostate it was -81.8% (active). Besides, the growth with SK-MEL-5 melanoma is -99.1% (active); with UACC-62 melanoma it was -90.8% (active); with LOX IMVI melanoma it was -86.7% (active); in the experiment with SK-MEL-28 melanoma it was -90% (active); in the experiment on SK-MEL-2 melanoma, -75.7% (active); in the experiment with EKVX NSCLC, -15% (active). The growth in the experiment with SN12C renal was -75.6% (active); in the experiment on TK-10 renal it was -85.3% (active); with ACHN renal, -96.8% (active); in the experiment on CAKI-1 renal, -85.3% (active); with A498 renal, 6.29% (active); in the experiment on CCRF-CEM leukemia it was -62.7% (active). In the experiment with MOLT-4 leukemia, the growth is -62.7% (active).
`O=[N+]([O-])CC(c1ccccc1F)c1c[nH]c2ccccc12` (stereo unspecified): the growth is 39.3% with HCT-15 colon; 23.6% in the experiment with HT29 colon; 54.9% with SNB-75 CNS; 80.5% with SNB-19 CNS; 65.6% in the experiment with U251 CNS; 87.5% in the experiment on PC-3 prostate. Also, the growth in the experiment on SK-MEL-5 melanoma is 81.5%; with UACC-62 melanoma, 53.4%; in the experiment on LOX IMVI melanoma, 61%; in the experiment on SK-MEL-28 melanoma, 78.2%; with SK-MEL-2 melanoma it was 57%; in the experiment on EKVX NSCLC it was 79.4%. Besides, the growth in the experiment on SN12C renal was 88.6%; with TK-10 renal it was 96.8%; with ACHN renal, 94.7%; with CAKI-1 renal, 59.2%; in the experiment with CCRF-CEM leukemia it was 69.7%; in the experiment with MOLT-4 leukemia it was 59%.
For the compound `COc1ccc(C(=O)c2cc(C)c(OC)c(C)c2)c(OC)c1N(C(=O)CCl)C(=O)CCl`, the growth with HCT-15 colon was 4.71% (active); in the experiment with HT29 colon it was 3.24% (active); in the experiment on SNB-75 CNS, 45.2%; in the experiment on SNB-19 CNS it was 11.9%; in the experiment with U251 CNS it was 16.1%; in the experiment with PC-3 prostate, 13.1%. The growth was -9.39% (active) in the experiment with SK-MEL-5 melanoma; 24.5% in the experiment on UACC-62 melanoma; 14.1% in the experiment on LOX IMVI melanoma; 54% in the experiment on SK-MEL-28 melanoma; 27.8% in the experiment on SK-MEL-2 melanoma; 51.7% in the experiment with EKVX NSCLC. The growth in the experiment on SN12C renal is 31.3%; with TK-10 renal, 52.5%; in the experiment on ACHN renal, 18.2%; in the experiment with CAKI-1 renal, 42%; with CCRF-CEM leukemia, 8.61% (active); with MOLT-4 leukemia, 13.2%.
As to `N#Cc1c(NC(=O)NCc2ccccc2)sc2c1CCCCC2`, the growth in the experiment with HCT-15 colon was 15.2%; in the experiment with HT29 colon, 9.68% (active); in the experiment on SNB-75 CNS it was 22.8%; with SNB-19 CNS, 28.2%; in the experiment on U251 CNS, 24.8%; in the experiment with PC-3 prostate, 28.7%. The growth in the experiment with SK-MEL-5 melanoma is 17.6%; in the experiment on UACC-62 melanoma, 18.9%; in the experiment on LOX IMVI melanoma, 26.4%; in the experiment on SK-MEL-28 melanoma, 67.4%; in the experiment with SK-MEL-2 melanoma, 39.1%; in the experiment on EKVX NSCLC, 39.3%. Moreover, the growth in the experiment with SN12C renal was 30.3%; with UO-31 renal it was 46.7%; with ACHN renal it was 43.4%; in the experiment with CAKI-1 renal it was 29.8%; with CCRF-CEM leukemia, 14.7%; in the experiment on MOLT-4 leukemia it was 18%.
`O=C1Nc2cc(-c3ccc(NS(=O)(=O)c4ccccc4)cc3)ccc2/C1=C/c1ccc[nH]1`: the growth was 62.9% in the experiment with HCT-15 colon; 84.2% in the experiment on HT29 colon; 98.5% in the experiment on SNB-75 CNS; 98.1% in the experiment with SNB-19 CNS; 97.9% in the experiment with U251 CNS; 82.5% in the experiment with PC-3 prostate. Also, the growth in the experiment on SK-MEL-5 melanoma was 91.2%; with UACC-62 melanoma it was 89.3%; in the experiment on LOX IMVI melanoma, 69.3%; with SK-MEL-28 melanoma, 108%; in the experiment with SK-MEL-2 melanoma, 112%; in the experiment with EKVX NSCLC, 28.9%. For the same compound, the growth in the experiment with SN12C renal was 96.2%; in the experiment with UO-31 renal it was 69.2%; in the experiment on ACHN renal, 88.5%; in the experiment on CAKI-1 renal, 82.9%; with CCRF-CEM leukemia it was 63.9%; in the experiment on MOLT-4 leukemia it was 73.1%.
As to `N#CC1C(C#N)C2c3ccccc3C=CN2C1C(=O)c1ccc(Br)cc1` (stereo unspecified), the growth was 95.9% with HCT-15 colon; 86.8% in the experiment with HT29 colon; 90.5% with SNB-75 CNS; 91.2% in the experiment on SNB-19 CNS; 100% with U251 CNS; 94% in the experiment on PC-3 prostate. Also, the growth is 90.8% in the experiment with SK-MEL-5 melanoma; 98.4% in the experiment with UACC-62 melanoma; 92.2% with LOX IMVI melanoma; 102% with SK-MEL-28 melanoma; 98.3% with SK-MEL-2 melanoma; 93% in the experiment with EKVX NSCLC. The growth in the experiment with SN12C renal is 88.6%; with UO-31 renal it was 99.2%; in the experiment on ACHN renal it was 90.3%; with CAKI-1 renal, 89.8%; with CCRF-CEM leukemia, 99.2%; in the experiment with MOLT-4 leukemia it was 102%.
